PubChem BioAssay (Tox21)
Values joined by “and” are separate entries in the source; they are usually repeats but may differ in a detail not shown here. Equal values may be shown once. Results filed as inconclusive are left out. Entries that show only a call come without a potency. Unmarked numbers belong to inactive results. Active and inactive are the calls of the source. Calls come from the whole dose curve; as a rule, active = well fitted activation curve with a large enough effect in the repeat runs; inconclusive = weak or mixed curves; inactive = flat fitted curve, though single readings scatter.

experiment: A CellTox Green Cytotoxicity Assay to monitor cytotoxicity in HepG2 cells - 24 hour (AID 1224878); settings: CellTox Green fluorescence; series mostly up to 76.8 µM; cytotoxicity: at the top concentration; note: nearly all actives have a fitted effect of over 45% in size
From the text: National Center for Advancing Translational Sciences [NCATS]
NIH Chemical Genomics Center [NCGC]
U.S. Environmental Protection Agency [EPA]
National Institutes of Environmental Health Sciences [NIEHS]
National Toxicology Program [NTP]
Cell-based models are critical for drug discovery. Determining the natural cytotoxic effects resulting from test compounds is an essential research activity. A CellTox Green Cytotoxicity Assay to monitor cytotoxicity in real time of continues cell culture during 40 hours of the compound treatment was used to screen Tox21 10K library compounds in HepG2 cells. CellTox Green Cytotoxicity Assay is a nonlytic, homogeneous, biofluorescent method to measure cytotoxicity in cell culture after experimental manipulation. The assay system uses a proprietary asymmetric cyanine dye that is excluded from viable cells but preferentially stains the dead cell's DNA. […] Viable cells produce no appreciable increases in fluorescence. Therefore, the fluorescence signal produced by the binding interaction with dead cell DNA is proportional to cytotoxicity.
The mixture of HepG2 cell suspension and reagents were dispensed at 600cells/6 ul/well in 1536-well tissue culture treated black solid bottom plates using a Multidrop dispenser. After the assay plates were incubated at a 37 C/5% CO2 incubator for 5 hours, 23 nL of compounds dissolved in DMSO, positive and negative controls was transferred to the assay plate by a pintool work station. The plates were incubated at 37 C for 40 hours. The fluorescence intensity were measured at 0h, 8h, 16h, 24h, 32h and 40h time points using ViewLux plate reader during compound treatment.
Potency is the fitted concentration of half-maximal effect.

Compound	Potency	cytotoxicity
CC/C(=C(\c1ccccc1)c1ccc(OCCN(C)C)cc1)c1ccccc1	48.9 µM (active) [middle of 5 runs]	–
F[B-](F)(F)F	inactive	–
CC(=O)Nc1c(I)c(NC(C)=O)c(I)c(C(=O)O)c1I	inactive	–
COc1ccc(C(Cl)=C(c2ccc(OC)cc2)c2ccc(OC)cc2)cc1	inactive	–
CC(=O)CC(c1ccccc1)c1c(O)c2ccccc2oc1=O (stereo not given)	inactive	–
NC1CCCCC1	inactive	–
CCCCC(CC)C(=O)O (stereo not given)	inactive	–
O=C(O)c1ccccc1	inactive	–
NC(=O)c1cccnc1	inactive	–
Cc1cc(=O)oc2cc(O)ccc12	inactive	–
Nc1ccc2c(c1)CN1C(=O)c3ccccc3C1=N2	10.4 µM (active)	–
CN1CCC[C@H]1c1cccnc1	inactive	–
CCCCNC(=O)NS(=O)(=O)c1ccc(C)cc1	inactive	–
Cc1cn([C@H]2C=C[C@@H](CO)O2)c(=O)[nH]c1=O	inactive	–
NS(=O)(=O)c1cc2c(cc1Cl)NCNS2(=O)=O	inactive	–
CC(=O)CCC(=O)O	inactive	–
O=CC(=O)c1ccccc1	–	-3.79%
O=c1[nH]cc(F)c(=O)[nH]1	inactive	–
Nc1ccc(S(N)(=O)=O)cc1	inactive	–
CC(=O)C(=O)O	inactive	–

Compound	Potency	cytotoxicity
CC(C)C(=O)Nc1ccc([N+](=O)[O-])c(C(F)(F)F)c1	inactive	–
CN(C)CCOC(C)(c1ccccc1)c1ccccn1 (stereo not given)	inactive	–
CC1(C)S[C@@H]2[C@H](NC(=O)[C@H](N)c3ccccc3)C(=O)N2[C@H]1C(=O)O	inactive	–
O=C(Nc1ncc([N+](=O)[O-])s1)c1cccs1	–	-2.95% [at 35.3 µM]
Nc1ccc(O)c([N+](=O)[O-])c1	–	-14.5%
O=C1O[C@H]([C@@H](O)CO)C(O)=C1O	inactive	–
Nc1c2c(nc3ccccc13)CCCC2	inactive	–
Cc1c(C(=O)O)c(O)cc2c1C(=O)c1c(O)c([C@@H]3O[C@H](CO)[C@@H](O)[C@H](O)[C@H]3O)c(O)c(O)c1C2=O	inactive	–
CCCCOC(=O)c1ccc(O)cc1	–	4.58% [at 35.3 µM]
CCCCCCCCCCCC[N+](C)(C)Cc1ccccc1	19.1 µM (active) and 23.8 µM (active) and 10.7 µM (active)	–
COc1cccc(O)c1O	–	-16.7%
Oc1ccccc1	inactive	–
Cc1cc(C)nc(NS(=O)(=O)c2ccc(N)cc2)n1	inactive	–
NS(=O)(=O)O	inactive	–
CC(C)c1c(C(=O)Nc2ccccc2)c(-c2ccccc2)c(-c2ccc(F)cc2)n1CC[C@@H](O)C[C@@H](O)CC(=O)O	2.98 µM (active) and 45.8 µM (active) and 4.77 µM (active)	–
Nc1ccc([N+](=O)[O-])cc1O	–	-3.22%
O=C1NS(=O)(=O)c2ccccc21	inactive	–
CCCCCCCCCCCCCCCC[N+](C)(C)Cc1ccccc1	25.3 µM (active) and 17.7 µM (active) and 19 µM (active)	–
CC(C)NCC(O)c1ccc(O)c(O)c1 (stereo not given)	inactive	–
C[C@](N)(Cc1ccc(O)c(O)c1)C(=O)O	inactive	–
